Our source for the Potency values is PubChem BioAssay (NCATS).

Each structure is given as a SMILES string. Records with an inconclusive call do not appear. The source made the active and inactive calls. Calls come from the whole dose curve; as a rule, active = well fitted inhibition curve with a large enough effect; inconclusive = small, poorly fitted or top-dose-only effect; inactive = flat fitted curve, though single readings scatter.

What all share (experiment): qHTS profiling for inhibitors of Plasmodium falciparum proliferation (AID 504749); note: nearly all actives have a fitted effect of over 60% in size
Details in all cases: P. falciparum in erythrocytes, SYBR Green DNA, 72 h; series mostly up to 28.7 µM
(In qHTS, concentration-response curves come from the screen itself.)

The subject of one experiment is CP250. Put shortly: (§1)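 SYBR Green fluorescence of parasite DNA, read after lysis and overnight dark incubation, measured growth over 72 h in erythrocyte culture at 0.3% parasitemia and 2.5% hematocrit. Data normalised to DMSO and 0.29 uM artemisinin, with plate-drift correction.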
The subject of a further experiment is CP256. Put shortly: as §1
Another experiment has as its system CP260. Put shortly: as §1
In the next experiment the test system is CP265. Put shortly:
as §1

The next experiment concerns CP297. Put shortly:
as §1

Another experiment has as its system CP315. Put shortly:
as §1

A further experiment has as its system CP325. Put shortly:
as §1

The next experiment has as its system CP329. Put shortly:
as §1

The subject of another experiment is CP262. Put shortly:
as §1

Another experiment has as its system CP266. Put shortly:
as §1

The next experiment concerns CP268. Put shortly:
as §1

The test system of another experiment is CP269. Put shortly:
as §1

A further experiment has as its system CP286. Put shortly: as §1
Another experiment has as its system CP291. Put shortly:
as §1

For a further experiment, the system named is CP305. Put shortly: as §1
The next experiment deals with DFO2036. Put shortly: as §1
Another experiment relates to DIV14. Put shortly:
as §1

Another experiment relates to CP247. Put shortly:
as §1

Another experiment relates to CP252. Put shortly: as §1
Another experiment deals with CP335. Put shortly:
as §1
Potency is the fitted concentration of half-maximal effect.

For the compound `CC1CCc2c(N3CCC(O)CC3)c(F)cc3c(=O)c(C(=O)O)cn1c23` (centres undefined), the Potency result in the experiment on CP250, with CP256, with CP265, in the experiment with CP297, in the experiment on CP315 and in the experiment with CP325 was “inactive” in each case. Besides, in the experiment on CP329, the Potency result is “inactive”. Moreover, the Potency in the experiment on CP260 is 12.6 µM (active).
As for `N/C(=N\N=C\c1ccc(Cl)cc1)N/N=C/c1ccc(Cl)cc1`, the Potency with CP256 is 10 µM (active); in the experiment with CP260, 3.55 µM (active); in the experiment on CP286, 3.55 µM (active); in the experiment on DFO2036 it was 3.16 µM (active). Further, the Potency entry with CP262, in the experiment on CP266, in the experiment with CP268, in the experiment with CP269, with CP291 and with CP297 was “inactive” each time. Also, the Potency result in the experiment on CP305, with CP315, with CP325, with CP329 and with DIV14 was “inactive” throughout.
With `COC(=O)C(c1ccccc1Cl)N1CCc2sccc2C1` (centres undefined), the Potency entry in the experiment on CP247, in the experiment with CP297 and in the experiment on DIV14 was “inactive” throughout.
With `CN(C)CCOC(c1ccc(Cl)cc1)c1ccccn1` (centres undefined), the Potency result in the experiment with CP250, in the experiment on CP262, in the experiment on CP315, with CP329 and in the experiment with DFO2036 was “inactive” each time. In the experiment on CP265, the Potency is 7.08 µM (active).
`C[N+]1(CC2COC(c3ccccc3)(C3CCCCC3)O2)CCCCC1` (centres undefined): the Potency in the experiment on CP252 is 10 µM (active); in the experiment on CP256, 10 µM (active); in the experiment with CP260, 4.47 µM (active); in the experiment on CP262 it was 5.36 µM (active); in the experiment with CP265, 10 µM (active); with CP266 it was 8.49 µM (active). Also, the Potency is 7.57 µM (active) with CP268; 4.78 µM (active) in the experiment on CP269; 5.01 µM (active) in the experiment with CP286; 4.78 µM (active) in the experiment with CP291; 6.01 µM (active) with CP297; 4.78 µM (active) in the experiment with CP305. The Potency in the experiment on CP315 was 6.01 µM (active); with CP325 it was 6.75 µM (active); with DFO2036 it was 7.94 µM (active); in the experiment with DIV14, 6.01 µM (active).
For the compound `CCN(CC)CCOC(=O)C1(c2ccccc2)CCCC1`, the Potency entry in the experiment with CP250, in the experiment with CP252, in the experiment with CP256, in the experiment with CP262, in the experiment with CP265 and with CP329 was “inactive” throughout. The Potency entry in the experiment on DFO2036 was “inactive”.
`CC1(COc2ccc(CC3SC(=O)NC3=O)cc2)CCCCC1` (centres undefined): the Potency result in the experiment on CP250, with CP252, in the experiment with CP256, with CP260, in the experiment on CP262 and with CP265 was “inactive” in each case. Also, the Potency entry with CP266, with CP268, with CP269, in the experiment on CP286, with CP291 and with CP305 was “inactive” each time. For the same compound, the Potency result with CP315, in the experiment with CP325, in the experiment on CP329, with CP335, in the experiment with DFO2036 and with DIV14 was “inactive” in each case.
As for `CCCCCN=C(N)N/N=C/c1c[nH]c2ccc(OC)cc12`, the Potency in the experiment with CP260 is 5.01 µM (active); in the experiment on CP265, 4.47 µM (active); with CP269, 13.5 µM (active); in the experiment with CP291, 13.5 µM (active); in the experiment with CP335 it was 6.01 µM (active); in the experiment on DFO2036, 5.01 µM (active). Besides, the Potency with DIV14 is 2.69 µM (active). For the same compound, the Potency entry in the experiment on CP262 and in the experiment on CP315 was “inactive” throughout.
With `CCN(CC)CCOc1ccccc1C(=O)CCc1ccccc1`, the Potency entry with CP250, in the experiment on CP260, with CP262, in the experiment with CP269 and in the experiment with CP315 was “inactive” each time. Further, in the experiment with DIV14, the Potency was 6.75 µM (active).
In the case of `CN1CCC(OC(c2ccccc2)c2ccccc2)CC1`, the Potency result in the experiment with CP250, in the experiment on CP266, in the experiment on CP297 and in the experiment with CP315 was “inactive” in each case. In addition, the results for the Potency in the experiment on CP260 and with CP265 were 3.98 µM (active) and 3.55 µM (active), respectively.
For the compound `CC(=O)O[C@H]1C[C@@H]2CC[C@@H]3[C@H](CC[C@@]4(C)[C@H]3C[C@H]([N+]3(C)CCCCC3)[C@@H]4OC(C)=O)[C@@]2(C)C[C@@H]1N1CCCCC1`, the Potency entry in the experiment with CP247, in the experiment with CP268, in the experiment on CP291, in the experiment with CP315 and in the experiment with DFO2036 was “inactive” each time.
Take `O=S(c1cc(Cl)cc(Cl)c1O)c1cc(Cl)cc(Cl)c1O`: in the experiment with CP250, the Potency is 28.2 µM (active). In addition, the Potency entry in the experiment on CP286 is “inactive”.
`CCNC(=O)/C=C/c1cccc(Br)c1`: the Potency result with CP262, with CP266, in the experiment on CP268, in the experiment with CP269, with CP286 and in the experiment on CP291 was “inactive” each time. The Potency result in the experiment with CP297, in the experiment with CP305, with CP315, in the experiment with CP325, in the experiment on CP329 and in the experiment with CP335 was “inactive” in each case. In the experiment with DFO2036, the Potency result is “inactive”.
As to `OC(C#CCN1CCCC1)(c1ccccc1)c1ccccc1`, the figures for the Potency with CP260 and with CP297 were 8.91 µM (active) and 12 µM (active), respectively. The Potency result with CP266 and in the experiment on CP315 was “inactive” in each case.
In the case of `COc1ccc(CCN(C)CCCN2CCc3cc(OC)c(OC)cc3CC2=O)cc1OC`, the Potency result in the experiment with CP250, in the experiment on CP252, with CP262, in the experiment on CP265, in the experiment on CP266 and in the experiment on CP268 was “inactive” throughout. Besides, the Potency result with CP269, with CP286, in the experiment on CP291, with CP305, with CP315 and with CP325 was “inactive” throughout. Besides, the Potency result in the experiment on CP329, with CP335, in the experiment on DFO2036 and in the experiment with DIV14 was “inactive” throughout.
With `CC(=O)O[C@]1(C(C)=O)CC[C@H]2[C@@H]3C=C(Cl)C4=CC(=O)CC[C@]4(C)[C@H]3CC[C@@]21C`, the Potency with CP266 was 10.7 µM (active); with CP268, 16.9 µM (active); with CP286, 10 µM (active); in the experiment on CP291, 15.1 µM (active); with CP297, 9.53 µM (active); in the experiment on CP305, 13.5 µM (active). Further, in the experiment on CP325, the Potency is 15.1 µM (active).
Regarding `CO[C@]12C[C@@H](COC(=O)c3cncc(Br)c3)CN(C)[C@@H]1Cc1cn(C)c3cccc2c13`, the Potency result in the experiment with CP250, in the experiment with CP252, with CP256, in the experiment with CP265, in the experiment on CP266 and with CP269 was “inactive” throughout. The Potency result in the experiment on CP315, in the experiment on CP325 and in the experiment on CP329 was “inactive” each time.
Take `Cc1cc2c(OCC(CNC(C)(C)C)OC(=O)c3ccccc3)cccc2[nH]1` (centres undefined): the Potency result in the experiment with CP250, in the experiment on CP252, in the experiment on CP256, in the experiment on CP262, in the experiment with CP265 and in the experiment with CP266 was “inactive” each time. Also, the Potency result in the experiment with CP315, with CP325 and in the experiment on CP329 was “inactive” in each case. Moreover, the Potency in the experiment with CP260 was 11.2 µM (active); in the experiment with CP286, 8.91 µM (active).
With `CNCCCCOc1ccccc1Cc1ccccc1`, the Potency entry with CP262 is “inactive”. In addition, the Potency in the experiment with CP265 was 8.91 µM (active); in the experiment with DIV14 it was 3.79 µM (active).
For the compound `CN1CCc2cccc3c2[C@H]1Cc1ccc(O)c(O)c1-3`, the Potency in the experiment with CP250 is 8.91 µM (active); in the experiment on CP260, 11.2 µM (active); in the experiment on CP266 it was 8.49 µM (active); in the experiment with CP269, 16.9 µM (active); in the experiment with CP286 it was 6.31 µM (active); in the experiment on CP335, 3.79 µM (active). For the same compound, the Potency with DIV14 was 7.57 µM (active).
For `CCCCCCCCCCCCOCCOCCOCCOCCOCCOCCOCCOCCOCCO`, the Potency result in the experiment with CP262, in the experiment with CP266, with CP268, in the experiment with CP269, with CP286 and in the experiment on CP291 was “inactive” throughout. The Potency result in the experiment with CP297, with CP305, in the experiment on CP315, with CP325, in the experiment with CP329 and with DFO2036 was “inactive” in each case.
As to `CN(C)CCN1C(=O)c2ccccc2N(C)c2ccccc21`, the Potency result in the experiment with CP250, in the experiment on CP262, with CP266, in the experiment on CP315 and with CP329 was “inactive” throughout. Moreover, the Potency with CP265 was 12.6 µM (active); in the experiment on CP297, 13.5 µM (active).
On to `CC[N+](C)(CC)CCOC(=O)C(O)(c1ccccc1)C1CCCCC1` (centres undefined), for which the Potency result in the experiment with CP252, in the experiment on CP256, in the experiment with CP260, in the experiment with CP265, in the experiment with CP266 and in the experiment with CP268 was “inactive” in each case. The Potency entry with CP269, with CP315, with CP325, in the experiment with CP329 and with DIV14 was “inactive” in each case.
With `Clc1cccc(C(c2ccc3nc[nH]c3c2)n2ccnc2)c1` (centres undefined), in the experiment with CP262, the Potency entry is “inactive”. In addition, the Potency is 10 µM (active) in the experiment with DFO2036 and 15.1 µM (active) in the experiment with DIV14.
In the case of `O=C(CN1CCN(Cc2ccc3c(c2)OCO3)CC1)N1c2ccccc2Sc2ccccc21`, the Potency in the experiment on CP260 was 8.91 µM (active); in the experiment on CP265 it was 7.94 µM (active); in the experiment on CP286 it was 10 µM (active); in the experiment on DIV14 it was 12 µM (active). Also, the Potency entry in the experiment on CP266 is “inactive”.
